Reference: PubChem BioAssay (NCATS)
Where “and” joins values, the source holds several entries; their conditions need not be identical. Equal entries are not always repeated. Records with an inconclusive call do not appear. Calls of active or inactive are those of the source. Calls come from the whole dose curve; as a rule, active = well fitted curve in the direction sought with a large enough effect; inconclusive = small, poorly fitted or top-dose-only effect, or another doubt; inactive = no such curve, though single readings can be large; an effect the other way counts as inactive or inconclusive.

Assays:
[1] = Viability qHTS for spleen associated tyrosine kinase inhibitor (SYKi) drug resistant MV4-11 cells (AID 1963824); note: nearly all actives have a fitted effect of over 35% in size; note: potency is the fitted concentration of half-maximal effect
In short: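 SYK-inhibitor-resistant MV4-11 AML cells were seeded at 500 per well onto compound and cultured 72 hours (37 °C, 5% CO2). CellTiter-Glo was then added, and after 10 min at room temperature, luminescence gave viability.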

[2] = Viability qHTS for spleen associated tyrosine kinase inhibitor (SYKi) naive MV4-11 cells (AID 1963823); note: nearly all actives have a fitted effect of over 40% in size
In short: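 Read-out: CellTiter-Glo luminescence. Exposure: 72 hr, 37 C, 5% CO2, 95% humidity. Cells: MV4-11 without SYK inhibitor history, 500/well, qHTS format.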

[3] = Cellular viability qHTS for adrenocortical cancer (ACC) cell line SW-13 (AID 1963989); settings: SW-13 ACC cells viability, CellTiter-Glo, 48 h; activity (max response): stronger effect = lower value;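 note: cells grown in serum-free medium with ITS supplement; % is set by controls: 0 for no effect and ±100 for the full control effect; nearly all actives have a fitted effect of over 65% in size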
In short: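 SW-13 cells in ITS-supplemented serum-free DMEM were plated overnight, then exposed for 48 h at 37C to compound titrations (up to 46 uM final). Viability was read by CellTiter-Glo luminescence; four-parameter logistic fits gave IC50 and efficacy.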

[4] = Cellular viability qHTS for adrenocortical cancer (ACC) cell line NCI-H295R (AID 1963990); note: nearly all actives have a fitted effect of over 60% in size; note: potency is the fitted concentration of half-maximal effect
In short: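 Luminescent ATP read-out (CellTiter-Glo, 20 min RT) after 48 h drug exposure of NCI-H295R cells; a titration up to 46 uM final. Data normalized to doxorubicin (100% inhibition) and DMSO (0%); 4-parameter fit gives IC50, max response.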

[5] = Quantitative highthroughput screen to assess conditional lethalithy of NOMO1 cells grown in Human Plasma-Like Medium with dialyzed fetal bovine serum (HPLM+ds) (AID 1963878);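 note: 100% = DMSO wells and 0% = empty wells on each plate; nearly all actives have a fitted effect of over 35% in size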
In short: (§1)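 Each medium arm—HPLM with 10% dialyzed FBS, or RPMI1640 with 5 mM glucose and 10% untreated or dialyzed FBS—was screened against an 11-point, 3-fold compound titration for 48 h at 37 °C, with CellTiter-Glo luminescence as endpoint.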

[6] = Quantitative highthroughput screen to assess conditional lethalithy of P12 Ichikawa cells grown in Human Plasma-Like Medium with dialyzed fetal bovine serum (HPLM+ds) (AID 1963879); settings: Potency: viability; note: nearly all actives have a fitted effect of over 35% in size; note: potency is the fitted concentration of half-maximal effect; for Viability: series mostly up to about 46 µM
In short: as §1

[7] = Quantitative highthroughput screen to assess conditional lethalithy of SEM cells grown in RPMI1640 with unreated serum (RPMI+s) (AID 1963883);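 note: 100% = DMSO wells and 0% = empty wells without cells; nearly all actives have a fitted effect of over 35% in size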
In short: as §1

[8] = Quantitative highthroughput screen to assess conditional lethalithy of SEM cells grown in RPMI1640 with dialyzed fetal bovine serum (RPMI+ds) (AID 1963884); note: nearly all actives have a fitted effect of over 35% in size; note: potency is the fitted concentration of half-maximal effect;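 for Viability: series mostly up to about 46 µM; 100% = DMSO control wells and 0% = empty wells without cells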
In short: as §1

[9] = Quantitative highthroughput screen to assess conditional lethalithy of NOMO1 cells grown in RPMI1640 with untreated serum (RPMI+s) (AID 1963876)
In short: as §1

[10] = Quantitative highthroughput screen to assess conditional lethalithy of P12 Ichikawa cells grown in RPMI1640 with dialyzed fetal bovine serum (RPMI+ds) (AID 1963880); settings: Potency: P12-Ichikawa viability; note: nearly all actives have a fitted effect of over 35% in size; note: potency is the fitted concentration of half-maximal effect;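 for Viability: 100% = DMSO wells and 0% = empty wells on each plate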
In short: as §1

[11] = Quantitative highthroughput screen to assess conditional lethalithy of NOMO1 cells grown in RPMI1640 with dialyzed fetal bovine serum (RPMI+ds) (AID 1963877); note: nearly all actives have a fitted effect of over 30% in size; note: potency is the fitted concentration of half-maximal effect;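 for Viability: series mostly up to about 46 µM; 100% = DMSO control wells and 0% = empty wells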
In short: as §1

[12] = Quantitative highthroughput screen to assess conditional lethalithy of P12 Ichikawa cells grown in RPMI1640 with untreated serum (RPMI+s) (AID 1963881); settings: Potency: viability
In short: as §1

[13] = Quantitative highthroughput screen to assess conditional lethalithy of SEM cells grown in Human Plasma-Like Medium with dialyzed fetal bovine serum (HPLM+ds) (AID 1963882)
In short: as §1

CC(=O)OC[C@]12C[C@H](OC(=O)CC(C)C)C(C)=C[C@H]1O[C@@H]1[C@H](O)[C@@H](O)[C@@]2(C)[C@]12CO2
Potency [1]: 0.0089 µM (active)

C[N+]1(CCC(C(N)=O)(c2ccccc2)c2ccccc2)CCCCC1
Potency [2]: inactive
activity (max response) [3]: 8.34% (inactive)
Potency [4]: inactive

COC1(C[S@@](=O)c2ccccc2)CCN(CCc2c[nH]c3ccc(F)cc23)CC1
Potency [1]: 20.6 µM (active)

C[C@@H]1O[C@@H](O[C@H]2CC[C@@]3(C)C(CC[C@@H]4C3CC[C@]3(C)[C@@H](C5=CC(=O)OC5)CC[C@]43O)C2)[C@H](O)[C@H](O)[C@H]1O (some centres undefined)
Potency [1]: 0.2 µM (active)

CCOC(=O)C1(CCc2ccccc2)CCN(Cc2ccc(NC(C)=O)cc2)CC1
Potency [1]: 23.1 µM (active)

CC1=CC2/C=C(\C)CCC(O)C(O)C(O)CC(=O)C23C(=O)NC(CC(C)C)C3C1C (centres undefined)
Potency [1]: 1.78 µM (active)

C=C(C)[C@@H]1[C@H]2OC(=O)[C@H]1[C@]1(O)C[C@H]3O[C@]34C(=O)O[C@H]2[C@]14C
Potency [1]: inactive

CCCCCn1cc(C(=O)Oc2cccc3cccnc23)c2ccccc21
Potency [1]: 23.1 µM (active)

C[C@]12CCC(=O)C=C1CC[C@@H]1[C@H]3CC[C@](C)(O)[C@@]3(C)CC[C@@H]12
Potency [1]: 21.9 µM (active)
Potency [5]: inactive
Potency [6]: inactive
Potency [7]: inactive
Potency [8]: inactive
Potency [4]: 28.2 µM (active)

CO[C@H]1C[C@H](O[C@H]2CC[C@]3(C=O)[C@H]4CC[C@]5(C)[C@@H](C6=CC(=O)OC6)CC[C@]5(O)[C@@H]4CC[C@]3(O)C2)O[C@H](C)[C@H]1O
Potency [1]: 0.0399 µM (active)

CC12CCC3C(C1)c1c(cc(O)c(C(=O)c4ccccc4)c1OC3(C)C)O2 (centres undefined)
Potency [1]: 14.3 µM (active)

Clc1ccccc1C(c1ccccc1)(c1ccccc1)n1cccn1
Potency [1]: 16.6 µM (active)
Potency [9]: inactive
Potency [10]: inactive
Potency [7]: inactive
Potency [8]: inactive
activity (max response) [3]: -15.1% (inactive)
Potency [4]: inactive

CC(C)[C@H]1C(=O)N[C@H](CO)Cc2c[nH]c3cccc(c23)N1C
Potency [1]: 0.288 µM (active)
Potency [6]: inactive
Potency [10]: 0.418 µM (active)
Potency [8]: inactive
activity (max response) [3]: -2.75% (inactive)
Potency [4]: inactive

C#CC1(O)CCC2C3CCC4=CC(=O)CCC4=C3C=CC21C (centres undefined)
Potency [1]: 18.4 µM (active)

CC1=C[C@H]2O[C@@H]3C[C@H]4OC(=O)/C=C/C=C/C(=O)OCC/C(C)=C/C(=O)OC[C@@]2(CC1)[C@]4(C)[C@]31CO1
Potency [1]: 0.0056 µM (active)

CCCCCC[C@H]1C(=O)O[C@H](C)[C@H](NC(=O)c2cccc(NC=O)c2O)C(=O)O[C@@H](C)[C@@H]1OC(=O)CC(C)C
Potency [1]: 0.105 µM (active)
Potency [6]: 1.66 µM (active)

C=C1C(=O)CC2OC2(C)CC2OC(=O)C(=C)C2C(O)C1OC(=O)/C(C)=C\C (centres undefined)
Potency [1]: 0.57 µM (active)

CC(=O)OC[C@]12C[C@H](OC(=O)CC(C)C)C(C)=C[C@H]1O[C@@H]1[C@H](O)[C@@H](OC(C)=O)[C@@]2(C)[C@@]12CO2
Potency [1]: 0.0089 µM (active)

CC1=C2C(=O)C3[C@@H](CC=C4C[C@@H](O)CC[C@@]43C)[C@@H]2CC[C@]12O[C@@H]1C[C@H](C)CN[C@H]1[C@H]2C (some centres undefined)
Potency [1]: inactive

CCN1C[C@]2(OC(=O)c3ccccc3NC(C)=O)CC[C@H](OC)[C@@]34[C@@H]2C[C@@H]([C@@H]13)[C@@]1(O)C[C@H](OC)[C@H]2C[C@@H]4[C@]1(O)[C@H]2OC
Potency [1]: 4.11 µM (active)

CN(C(=O)CN1C(=O)COc2cc(Cl)c(Cl)cc21)[C@@H](CN1CCCC1)c1ccc(-c2cccc(C(N)=O)c2)cc1
Potency [1]: 8.2 µM (active)

CC1=CC(=O)[C@@H](O)[C@]2(C)C3[C@@H](O)[C@@H]4OC(=O)[C@@H]([C@H]4C)[C@]3(C)C(=O)[C@H](O)[C@@H]12 (some centres undefined)
Potency [1]: 12.8 µM (active)

COC(=O)CC1CC2(C(=O)c3c(O)cccc3C2(O)C(=O)OC)C(C)O1 (centres undefined)
Potency [1]: 16.1 µM (active)

C=C1[C@@H](C)C2[C@H](Cc3ccccc3)NC(=O)[C@@]23C(/C=C/C[C@H](C)C[C@@](C)(O)/C=C/[C@@H]3OC(C)=O)[C@@H]1O (some centres undefined)
Potency [1]: 0.92 µM (active)

CC(C)(O)C(=O)Nc1ccc([N+](=O)[O-])c(C(F)(F)F)c1
Potency [1]: 18.6 µM (active)
Potency [11]: 1.87 µM (active)
Potency [6]: 8.33 µM (active)
Potency [10]: 16.6 µM (active)
Potency [7]: inactive
Potency [8]: inactive
activity (max response) [3]: -7.23% (inactive)
Potency [4]: inactive

C=CC(C)(C)c1[nH]c2cccc3c2c1C[C@@H]1[C@@H]3[C@@H](OC(C)=O)[C@H](C)CN1C
Potency [1]: 1.01 µM (active)

CN(C(=O)C(c1ccccc1)c1ccccc1)[C@H](CN1CC[C@H](O)C1)c1ccccc1
Potency [1]: 20.6 µM (active)

CN(C)[C@@H]1C(=O)C(C(N)=O)=C(O)[C@@]2(O)C(=O)C3=C(O)c4c(O)cccc4[C@@](C)(O)[C@H]3C[C@@H]12
Potency [1]: 16.6 µM (active)
Potency [9]: inactive
Potency [11]: inactive
Potency [6]: inactive
Potency [7]: inactive
activity (max response) [3]: 15% (inactive) and 6.24% (inactive)

CCCCOC(=O)c1ccnc2cc(C(OCCN3CCCCC3)c3ccccc3Cl)sc12 (centres undefined)
Potency [1]: 20.6 µM (active)

Cn1cc(C2=C(c3cn(C4CCN(Cc5ccccn5)CC4)c4ccccc34)C(=O)NC2=O)c2ccccc21
Potency [1]: 5.25 µM (active)
Potency [6]: inactive
Potency [10]: inactive
Potency [12]: inactive
Potency [8]: 5.9 µM (active)
activity (max response) [3]: -7.67% (inactive) and -14.7% (inactive)
Potency [4]: inactive

C/C=C(\C)C(=O)O[C@@H]1[C@@H](C)[C@]2(O)C3C=C(C)C(=O)[C@@]3(O)CC(CO)=C[C@H]2C2C(C)(C)[C@@]21OC(=O)C(C)CC (some centres undefined)
Potency [1]: 0.0045 µM (active)

C[C@H]1O[C@@H](O[C@H]2C[C@@H](O)[C@]3(CO)C4C(CC[C@]3(O)C2)[C@@]2(O)CC[C@H](C3=CC(=O)OC3)[C@@]2(C)C[C@H]4O)[C@@H](O)[C@@H](O)[C@H]1O (some centres undefined)
Potency [1]: 0.122 µM (active)

C=CCN1CCC2(C)c3cc(O)ccc3C[C@H]1[C@H]2C
Potency [1]: inactive

COC[C@H]1OC(=O)c2coc3c2[C@@]1(C)C1=C(C3=O)C2CCC(=O)[C@@]2(C)C[C@H]1OC(C)=O (some centres undefined)
Potency [1]: 16.4 µM (active) and 3.72 µM (active)
Potency [5]: inactive
Potency [10]: inactive
Potency [13]: inactive
